# This is a sample that favours compounds with a hit; in the whole collection about 2.3% have one here.
# IDE inh: inhibitors of human insulin-degrading enzyme in cells; HEK cells, FAbetaB cleavage, fluorescence polarization; inhibition, % at 5.59 µM; 320,000 tested, 0.41% active; AID 434962;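 active means percent inhibition above the average of all tested compounds plus 3 SD, set per screening campaign, cut at about 16% in these data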;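 further: IDE supplied by intact live HEK cells; FP after avidin binding of uncleaved biotin substrate so inhibition keeps polarization high; 0% = DMSO wells and 100% = 60 µM reference IDE inhibitor Ii1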
# IDE cell activ: boosts human insulin-degrading enzyme activity in HEK cells | FAbeta-B cleavage, fluorescence polarization; 0% vehicle, 100% cell-free pure enzyme wells | activation, % at 5.96 µM | 340,000 tested, 0.073% active;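 active means activation above the mean of all tested compounds plus 3 SD, set per screening campaign, cut at about 17% in these data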
# TPT1 inhibitor: inhibitors of Candida albicans tRNA 2'-phosphotransferase TPT1. 300,000 tested, 0.81% active. recombinant caTPT1, FP RNA substrate dephosphorylation. inhibition, % at 5 µM;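 active means inhibition above the mean of all tested compounds plus 3 SD, set per screening campaign, cut at about 24% in these data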;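 further: plate controls were DMSO alone for no effect and ferristatin control at 100 nM for full effect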
# Rin1-Abl PPI inh: blocks binding of human Rin1 to Abl | 360,000 tested, 0.4% active | P00519+Q13671 | TR-FRET Rin1/Abl binding, biochemical | inhibition, % at 7.35 µM; in the data active means inhibition above about 5%, passing the limit was not always enough
# Calb FLC: C. albicans growth modulation with fluconazole | 300,000 tested, 0.57% active | C. albicans CaCi-2 (fluconazole-resistant clinical isolate) + fluconazole, Alamar Blue growth, 48 h | AID 1979 | growth inhibition, % (concentration not given with the values);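 active means growth inhibition above about 58% in most replicates, limit read from the data, passing the limit was not always enough; inconclusive means exactly half the replicates above a set limit; inactive means most replicates below a set limit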;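 further: all wells also contain fluconazole at 8 µg/ml as a sub-toxic cotreatment; 0% = median of DMSO wells and 100% = median of geldanamycin control wells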
# Rpn11 inh: blocks the human proteasome subunit Rpn11; O00487; human 26S proteasome, Ub4-pepOG fluorescence polarization; 20S core pre-blocked with epoxomicin; inhibition, % at 20 µM; 360,000 tested, 0.59% active; AID 588493;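 active means inhibition at 20 µM, scaled to each plate's controls, above about 33%, limit read from the data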
# Target sequence (O00487 whole entry, looked up): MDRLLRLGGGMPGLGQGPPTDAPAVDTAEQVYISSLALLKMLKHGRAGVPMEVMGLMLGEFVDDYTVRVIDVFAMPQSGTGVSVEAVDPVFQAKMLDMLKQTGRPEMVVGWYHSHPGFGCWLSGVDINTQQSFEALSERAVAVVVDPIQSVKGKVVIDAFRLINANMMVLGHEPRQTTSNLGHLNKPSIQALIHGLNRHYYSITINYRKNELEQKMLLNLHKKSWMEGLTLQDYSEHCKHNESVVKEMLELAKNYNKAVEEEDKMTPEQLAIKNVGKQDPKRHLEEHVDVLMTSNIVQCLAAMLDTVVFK
# IDE cell inh cf: confirmation of human insulin-degrading enzyme inhibitors in cells; shares compounds with IDE inh; HEK cells, FAbetaB cleavage, fluorescence polarization; inhibition, % at 5.59 µM; 1,200 tested, 51% active; AID 435028;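 active means mean inhibition across triplicate wells above the cutoff set by the earlier primary insulin-degrading enzyme screen, cut at about 16% in these data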;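 further: 0% = DMSO wells and 100% = 60 µM reference IDE inhibitor Ii1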
# HEK293 tox: counter-screen for IDE inhibitors: cytotoxicity in HEK cells; shares compounds with IDE inh; HEK293 cytotoxicity, ATP luminescence; inhibition, % at 5.59 µM; 1,200 tested, 28% active; AID 449730; in the data active means inhibition above about 22%;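 further: 0% = vehicle wells and 100% = reference cytotoxic drug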
# Starred values were filed as active, the others as inactive; ? = inconclusive; · = no result given.
SMILES,IDE inh,IDE cell activ,TPT1 inhibitor,Rin1-Abl PPI inh,Calb FLC,Rpn11 inh,IDE cell inh cf,HEK293 tox
CC1(C(=O)NCC2CC2)CCN1C(=O)C1(c2ccc(Cl)cc2)CC1 (stereo not drawn),·,·,·,-0.6,·,-3.2,·,·
COc1cc(/C=C(/C#N)c2nc3ccccc3[nH]2)ccc1OC(=O)c1ccco1,67.3*,-92.8,3.5,-1.0,16.9,26.3,142.3*,7.2
O=C(C[C@H]1C(=O)N(C2CCCCC2)C[C@@H]1c1ccccc1)Nc1ccc(Br)cc1,·,·,·,1.3,·,1.1,·,·
Cc1[nH]n(-c2ccccc2)c(=S)c1C=Nc1ccc([N+](=O)[O-])cc1,19.9*,-32.5,-1.0,-0.2,·,3.1,3.4,17.7
Cn1cccc1C(=O)NC(=O)COC(=O)c1cc([N+](=O)[O-])ccc1Cl,-3.5,1.9,1.4,-0.5,1.7,0.5,·,·
O=C(Cc1ccccc1)N/N=C/c1ccc(-c2ccc([N+](=O)[O-])cc2)o1,6.3,-1.8,23.0,2.1,-0.9,31.8,·,·
CC(C)C(NC(=O)Cc1ccccc1)C(=O)N1CCN(c2cccc(Cl)c2)CC1 (stereo not drawn),-0.4,-0.9,·,-0.5,·,1.8,·,·
CCCCOc1ncnc2c1[nH]c1ccc(OC)cc12,21.3*,·,0.1,·,23.9,·,2.9,37.9*
COc1cc(SSc2cc(OC)cc([N+](=O)[O-])c2N)c(N)c([N+](=O)[O-])c1,21.2*,-26.9,-3.4,-3.6,·,10.9,18.3*,24.4*
COC(=O)c1ccc(CSc2nnnn2-c2ccccc2)o1,0.1,2.6,3.6,0.1,-2.5,-1.0,·,·
CC(=O)N1CC[n+]2c(-c3ccc(Cl)cc3)csc21,22.5*,-14.3,0.6,2.0,-15.0,0.9,1.8,13.9
Cc1ccccc1N(CC(=O)Nc1ccccc1C(=O)O)S(C)(=O)=O,23.2*,-34.4,1.7,0.8,-9.2,-1.1,14.1,5.7
Cc1nc2ccccc2c(=O)n1-c1ccc(NS(=O)(=O)c2ccc(F)cc2)cc1,22.1*,-9.4,-3.4,0.8,10.6,2.5,6.3,9.6
Cc1cc(C)cc(NC(=O)c2ccc(NC(=O)c3ccco3)cc2)c1,8.5,-7.4,1.2,0.5,3.5,8.2,·,·
O=S(=O)(NC1=NCCC1)c1cccc(NC(=S)NCCc2ccccc2)c1,22.5*,-3.7,-2.1,-0.2,-4.8,-25.8,10.6,6.4
CCCCOc1ncnc2c1[nH]c1ccc(OCC)cc12,6.3,-2.9,4.3,-0.4,66.0,-1.6,·,·
C/C(=N/NC(=O)CN1CCN(Cc2ccccc2Cl)CC1)c1cccnc1,23.4*,-7.4,-3.2,-0.9,26.1,4.5,8.9,12.1
CC(C)c1cccc(-c2ccc3c(c2)S(=O)(=O)c2cccc(C(=O)NC4CCCC4)c2C3=O)c1,8.4,3.5,·,-2.7,·,-1.0,·,·
O=c1c2ccccc2nc(/C=C/c2cccc(Br)c2)n1CCCO,1.8,1.6,-1.4,0.7,-6.2,-9.0,·,·
CC1=CC(C)(C)Nc2ccc(OC(=O)c3ccco3)cc21,50.3*,-5.5,-1.6,3.5,25.9,-0.5,42.3*,119.7*
Cc1ccc(C)c(-n2sc3ccc(F)cc3c2=O)c1,36.5*,-22.3,·,0.4,·,0.1,18.8*,69.3*
O=c1[nH]oc2cc(Cl)ccc12,16.7*,3.9,-2.2,1.4,-2.3,-3.3,7.4,4.4
CC(O)(c1ccccc1)c1nc(-c2ccc(S(C)(=O)=O)cc2)cs1 (stereo not drawn),·,·,·,-3.4,·,-0.5,·,·
Cn1c(/C=C/c2cccc(Br)c2)nc2ccccc2c1=O,19.0*,-10.5,-0.4,0.8,8.9,-9.1,5.6,18.6
CC1CCN(S(=O)(=O)c2ccc3c(c2)N(CC(=O)NCCCN2C(C)CCCC2C)C(=O)CO3)CC1 (stereo not drawn),0.7,5.0,0.3,0.2,-2.5,-1.6,·,·
SMILES,IDE inh,IDE cell activ,TPT1 inhibitor,Rin1-Abl PPI inh,Calb FLC,Rpn11 inh,IDE cell inh cf,HEK293 tox
CC(OC(=O)c1ccc2ncsc2c1)C(=O)Nc1cccc(Cl)c1 (stereo not drawn),-4.0,3.4,·,0.6,·,-8.5,·,·
CCOc1ccccc1NC(=O)CSc1nnc2ccc(-c3ccncc3)nn12,22.3*,-16.3,-2.0,3.1,-3.9,1.2,9.0,9.1
O=C(CN1CCN(Cc2ccccc2Cl)CC1)N/N=C/C=C/c1ccccc1[N+](=O)[O-],22.1*,-18.1,-3.7,-1.8,2.7,0.1,9.6,12.1
O=C(N/N=C/c1sc(=O)n(-c2ccccc2)c1Cl)c1ccccc1,5.5,-4.2,23.1,0.5,-11.8,29.5,·,·
O=C1NC(=S)CN1c1ccccc1,23.8*,-31.5,-18.8,0.3,-1.1,-76.3,4.7,7.1
COc1cccc(-c2nn(C)c3sc(C(=O)Nc4ccc5c(c4)OCCO5)cc23)c1,24.9*,-14.9,-0.1,-3.5,4.9,-1.5,8.6,20.4
COc1ccc(-n2sc3ccc(F)cc3c2=O)cc1,57.9*,-22.9,·,0.7,·,-2.4,34.5*,80.9*
CCCCOc1ncnc2c1[nH]c1ccc(F)cc12,29.7*,-30.9,2.0,-0.1,20.5,2.5,12.3,69.8*
O=C(CCC1N=C2c3ccccc3N=C(SCc3ccccc3Cl)N2C1=O)NCc1ccco1 (stereo not drawn),21.2*,-0.3,-0.7,-8.8,30.6,-0.2,2.4,18.9
Cc1ccc(C(C(=O)NCC2CCCO2)N(Cc2ccccc2)C(=O)c2ccc(-c3ccccc3)[nH]2)o1 (stereo not drawn),20.6*,-13.2,-3.4,-3.8,16.0,26.5,7.0,12.8
CS(=O)(=O)c1ccc(Cl)c(NC(=O)Cc2ccsc2)c1,3.1,1.9,0.5,4.9,-4.0,-14.5,·,·
CC1=CC(C)(C)Nc2ccc(OC(=O)c3cccnc3)cc21,21.9*,2.3,0.5,0.8,41.3,-1.0,32.6*,103.1*
COc1cccc(NC(=O)N2CCN(c3ccc(C(F)(F)F)cn3)CC2)c1,18.1*,-6.5,-2.4,-3.2,-2.6,-6.2,8.2,26.1*
C[C@@H]1O[C@@H](O[C@H]2[C@H](O[C@H]3C[C@]4(C)C(C[C@@H](O)C5C([C@]6(C)CC[C@@H](C(C)(C)O)O6)CC[C@]54C)[C@@]4(C)CC[C@H](O)C(C)(C)C34)O[C@H](CO)[C@@H](O)[C@@H]2O)[C@H](O)[C@H](O)[C@H]1O (stereo partly drawn),-1.6,5.1,·,0.8,·,3.6,·,·
COc1ccc(OCC(O)CNC(=O)c2ccc(C)cc2)cc1 (stereo not drawn),2.4,2.2,-4.1,0.4,4.2,-2.4,·,·
CCC1CCCN1Cn1cnc2c([nH]c3ccc(Cl)cc32)c1=O (stereo not drawn),17.2*,-3.3,-2.1,-1.1,12.5,-6.1,1.0,20.6
CC(C)COc1ccc(C(=O)Nc2ccc(NC(=O)c3ccco3)cc2)cc1,2.4,-7.0,3.4,5.0,25.4,8.4,·,·
O=C(c1ccc(F)cc1)N1CCN(S(=O)(=O)c2ccc(Br)cc2)CC1,-10.4,-4.1,2.9,-0.9,-7.3,2.2,·,·
COc1ccc([C@H]2CC(=O)C=C(c3cccc(F)c3OC)C2)cc1,-0.2,3.1,·,0.5,·,-16.7,·,·
